In PubChem BioAssay:
The source made the active and inactive calls.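 How the source made its calls: active means mean duplicate potentiation above the buffer control mean plus 5 SD of buffer wells; inactive means the rest.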

Target: Potassium voltage-gated channel subfamily KQT member 2 (Rattus norvegicus) (UniProt O88943)
Assay: KCNQ2 thallium flux enhancement – KCNQ2-CHO-K1 cells, selectivity assay for KCNQ1 potentiator project (AID 493009);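 further: assay conditions were tuned for KCNQ1 rather than KCNQ2 modulators; signal is max minus min fluorescence divided by baseline after thallium stimulus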
Conditions: FluxOR thallium flux fluorescence, at 10 µM; active compounds read high, scaled: buffer 0, activator control 100

Sequence of Potassium voltage-gated channel subfamily KQT member 2 (Rattus norvegicus) (O88943 whole entry, looked up): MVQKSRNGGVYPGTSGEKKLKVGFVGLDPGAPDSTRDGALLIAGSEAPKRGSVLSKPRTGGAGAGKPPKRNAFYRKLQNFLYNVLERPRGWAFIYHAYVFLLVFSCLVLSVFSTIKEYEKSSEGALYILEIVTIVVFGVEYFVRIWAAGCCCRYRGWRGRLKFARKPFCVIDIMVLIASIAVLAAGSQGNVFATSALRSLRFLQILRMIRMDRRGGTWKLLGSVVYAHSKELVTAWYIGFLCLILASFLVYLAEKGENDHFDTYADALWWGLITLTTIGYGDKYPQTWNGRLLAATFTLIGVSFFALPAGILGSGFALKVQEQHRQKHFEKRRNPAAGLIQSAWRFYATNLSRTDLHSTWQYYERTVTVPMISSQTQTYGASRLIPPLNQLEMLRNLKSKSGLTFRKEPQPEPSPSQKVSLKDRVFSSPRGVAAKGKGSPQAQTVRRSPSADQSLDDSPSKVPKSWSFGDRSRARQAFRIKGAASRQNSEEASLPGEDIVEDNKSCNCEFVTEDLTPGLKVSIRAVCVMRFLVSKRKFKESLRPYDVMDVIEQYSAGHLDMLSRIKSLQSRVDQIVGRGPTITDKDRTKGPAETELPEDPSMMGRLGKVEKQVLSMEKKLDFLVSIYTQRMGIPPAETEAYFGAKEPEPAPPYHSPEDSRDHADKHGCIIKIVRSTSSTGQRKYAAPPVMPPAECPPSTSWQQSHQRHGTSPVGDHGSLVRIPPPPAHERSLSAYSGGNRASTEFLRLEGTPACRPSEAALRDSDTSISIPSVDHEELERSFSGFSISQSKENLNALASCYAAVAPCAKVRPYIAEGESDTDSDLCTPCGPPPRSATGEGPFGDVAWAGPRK

| Structure (SMILES) | potentiation | outcome |
| --- | --- | --- |
| CCCn1c(=S)[nH]c2ccccc2c1=O | 168% (active) | – |
| O=C1OC(c2ccc(F)cc2)=N/C1=C\c1ccc(Br)o1 | 266% (active) | – |
| CCN(Cc1cc2cc(OC)ccc2[nH]c1=O)C(=O)c1ccncc1 | – | inactive |
| COc1ccc(CN(C)C(=O)c2ccc3ccccc3n2)cc1F | – | inactive |
| Cc1nn(CCc2nn[nH]n2)c2nc(-c3ccc(C4CCCCC4)cc3)cc(C(F)(F)F)c12 | 182% (active) | – |
| CS(=O)(=O)N1CCC(C(=O)Nc2ccc(OCc3ccccc3)cc2)CC1 | – | inactive |
| Cc1ccc(Oc2ccc(NC(=O)Cn3ccsc3=N)cc2)cc1 | – | inactive |
| N#C/C(=C\c1ccc(-c2ccccc2[N+](=O)[O-])o1)C(=O)Nc1nc(-c2cccs2)cs1 | 224% (active) | – |
| COc1ccc(NC(=S)NC(=O)c2ccccc2Cl)cc1 | – | inactive |
| S=c1[nH]cnc2scc(-c3ccccc3)c12 | 205% (active) | – |
| CC(C)n1cc(NC(=O)c2cc(-c3ccccc3)on2)cn1 | 236% (active) | – |
| COc1ccc(-c2cc3nc(C)c(CCC(=O)NC(C)CCc4ccco4)c(C)n3n2)c(OC)c1 (stereo not given) | – | inactive |
| Oc1oc(-c2cccc3ccccc23)nc1/C=N/c1nccs1 | 164% (active) | – |
| COC(=O)C1C(c2ccc(OC)c(OC)c2)NC(c2ccc(OC)c(OC)c2)C(C(=O)OC)S1(=O)=O (stereo not given) | – | inactive |
| COc1ccc(C)cc1NC(=O)C(=O)NNC(=O)c1ccco1 | 363% (active) | – |
| CN(C)S(=O)(=O)c1ccc(Cl)c(NC(=O)CN2CCCCCC2)c1 | – | inactive |
| CCCN(CCC)C(=S)NC(=O)c1ccc(-c2ccccc2)cc1 | 556% (active) | – |
| Cc1nnc(SCC(=O)N(Cc2ccccc2)C(C)C)n1-c1ccccc1 | – | inactive |
| CCCCCCCCCCCCN1[C@@H](CC(=O)O)c2cc(F)ccc2S1(=O)=O | 190% (active) | – |
| CC1CCN(c2ncnc3ccccc23)CC1 | – | inactive |

| Structure (SMILES) | potentiation | outcome |
| --- | --- | --- |
| O=c1ccc(N=Nc2ccccc2)ccc1O | 430% (active) | – |
| CC1CCN(C(=S)NC(=O)c2cccc([N+](=O)[O-])c2)CC1 | 189% (active) | – |
| CSC(C(=O)c1cc2ccccc2o1)c1ccccc1 (stereo not given) | – | inactive |
| CCc1ccc(-c2c(C)sc(NC(C)=O)c2C(N)=O)cc1 | – | inactive |
| COC(=O)C1CCCN1C(=O)COc1ccc(Br)cc1Cl (stereo not given) | 198% (active) | – |
| CC1=C(C)/C(=N\OS(=O)(=O)c2ccccc2)C=CC1=O | – | inactive |
| O=C(NC(=S)Nc1ccccc1N1CCOCC1)c1sc2ccccc2c1Cl | – | inactive |
| COC(=O)c1sc(NC(=S)NC(=O)c2ccccc2F)nc1C | – | inactive |
| CN(C)c1ccc(C(=O)Nc2nnc(C3=COCCO3)o2)cc1 | – | inactive |
| CNC(=O)c1cc(-c2ccc(Cl)cc2)n(-c2ccccc2)n1 | – | inactive |
| NC(N)=N/N=C/c1ccccc1OC(F)F | – | inactive |
| Cc1ccc(C(=O)NCCC(=O)NCc2cc(=O)n(C)c(=O)n2C)cc1 | – | inactive |
| O=C(CN(c1ccc(Cl)cc1)S(=O)(=O)c1ccc(Cl)c([N+](=O)[O-])c1)NCCc1ccc(F)cc1 | – | inactive |
| COc1ccc(-n2cc(-c3ccccc3)c3c(=S)nc[nH]c32)cc1 | 172% (active) | – |
| O=C(NC(=S)Nc1nc2ccc(F)cc2s1)c1ccco1 | 331% (active) | – |
| Cc1ccc(NC(=O)CCS(=O)(=O)c2cccc3nonc23)c(Br)c1 | – | inactive |
| O=c1c2cc(Cl)ccc2nc(-c2ccc([N+](=O)[O-])cc2)n1O | 456% (active) | – |
| CC(=O)N[C@H]1[C@H](OC2CCCCC2)O[C@H](COC(C)=O)[C@@H](OC(C)=O)[C@@H]1OC(C)=O | – | inactive |
| O=C(NNc1nc2c(F)cccc2s1)c1cc(=O)c2ccccc2o1 | – | inactive |
| CSc1ccccc1C(=O)NC1CCCc2ccccc21 (stereo not given) | – | inactive |
